The full list was thinned out, with the strongest signals kept by preference.
Experiments:
Test in all cases: glycan array binding signal (z-score within array); higher = stronger binding
Conditions in all cases: glycan notation: IUPAC condensed, linker removed
[1] = biological target: Fuc(a1-2)Gal(b1-3)GalNAc(b1-3)Gal
How it was run: (§1)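 The binding signal is a Z-score computed within each array. Data were drawn from 3228 arrays in the Consortium for Functional Glycomics database, restricted to those with a known protein sequence. Scores were averaged over arrays of the same protein sequence at different concentrations or buffers, and over linkers, and negative values can be taken as non-binding.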

[2] = biological target: Fuc(a1-2)Gal(b1-3)GlcNAc(b1-3)[Gal(b1-4)GlcNAc(b1-6)]Gal(b1-4)Glc
How it was run: as §1

[3] = biological target: Fuc(a1-2)Gal(b1-3)GlcNAc6S
How it was run: as §1

[4] = biological target: Fuc(a1-2)Gal(b1-4)GlcNAc(b1-2)[Fuc(a1-2)Gal(b1-4)GlcNAc(b1-4)]Man(a1-3)[Fuc(a1-2)Gal(b1-4)GlcNAc(b1-2)Man(a1-6)]Man(b1-4)GlcNAc(b1-4)GlcNAc
How it was run: as §1

[5] = biological target: Fuc(a1-2)Gal6S(b1-3)GlcNAc
How it was run: as §1

[6] = biological target: Fuc(a1-2)[Gal(a1-3)]Gal(b1-3)GlcNAc
How it was run: as §1

[7] = biological target: Fuc(a1-2)[GalNAc(a1-3)]Gal(b1-4)GlcNAc(b1-3)Gal(b1-4)GlcNAc
How it was run: as §1

[8] = biological target: Fuc(a1-3)[Gal(b1-4)]GlcNAc(b1-2)Man(a1-3)[Fuc(a1-3)[Gal(b1-4)]GlcNAc(b1-2)Man(a1-6)]Man(b1-4)GlcNAc(b1-4)GlcNAc
How it was run: as §1

[9] = biological target: Fuc(a1-3)[GalNAc(b1-4)]GlcNAc
How it was run: as §1

[10] = biological target: Fuc(a1-4)GlcNAc
How it was run: as §1

[11] = biological target: Gal(a1-3)Gal
How it was run: as §1

[12] = biological target: Gal(a1-3)Gal(b1-3)GlcNAc(b1-3)GalNAc
How it was run: as §1

[13] = biological target: Gal(a1-3)Gal(b1-4)[Fuc(a1-3)]GlcNAc
How it was run: as §1

[14] = biological target: Gal(a1-4)Gal(b1-4)GlcNAc
How it was run: as §1

[15] = biological target: Gal(b1-3)GalNAc(b1-3)Gal
How it was run: as §1

[16] = biological target: Gal(b1-3)GalNAc(b1-4)Gal(b1-4)Glc
How it was run: as §1

[17] = biological target: Gal(b1-3)GalNAc(b1-4)[Neu5Ac(a2-3)]Gal(b1-4)Glc
How it was run: as §1

[18] = biological target: Gal(b1-3)GlcNAc(a1-6)Gal(b1-4)GlcNAc
How it was run: as §1

[19] = biological target: Gal(b1-3)GlcNAc(b1-2)Man(a1-3)[Gal(b1-3)GlcNAc(b1-2)Man(a1-6)]Man(b1-4)GlcNAc(b1-4)GlcNAc
How it was run: as §1

[20] = biological target: Gal(b1-3)GlcNAc(b1-2)Man(a1-3)[Gal(b1-3)GlcNAc(b1-2)Man(a1-6)]Man(b1-4)GlcNAc(b1-4)[Fuc(a1-6)]GlcNAc
How it was run: as §1

[21] = biological target: Gal(b1-3)GlcNAc(b1-6)[Gal(b1-3)]GalNAc
How it was run: as §1

[22] = biological target: Gal(b1-3)[Neu5Ac(b2-6)]GalNAc
How it was run: as §1

[23] = biological target: Gal(b1-4)GlcNAc
How it was run: as §1

[24] = biological target: Gal(b1-4)GlcNAc(b1-2)Man(a1-3)[Man(a1-6)]Man(b1-4)GlcNAc(b1-4)GlcNAc
How it was run: as §1

[25] = biological target: Gal(b1-4)GlcNAc(b1-2)[Gal(b1-4)GlcNAc(b1-4)]Man(a1-3)[GlcNAc(b1-4)][Gal(b1-4)GlcNAc(b1-2)[Gal(b1-4)GlcNAc(b1-6)]Man(a1-6)]Man(b1-4)GlcNAc(b1-4)GlcNAc
How it was run: as §1

[26] = biological target: Gal(b1-4)GlcNAc(b1-3)Gal(b1-4)GlcNAc(b1-3)Gal(b1-4)GlcNAc(b1-3)Gal(b1-4)GlcNAc(b1-3)Gal(b1-4)GlcNAc(b1-2)Man(a1-3)[Gal(b1-4)GlcNAc(b1-3)Gal(b1-4)GlcNAc(b1-3)Gal(b1-4)GlcNAc(b1-3)Gal(b1-4)GlcNAc(b1-3)Gal(b1-4)GlcNAc(b1-2)Man(a1-6)]Man(b1-4)GlcNAc(b1-4)[Fuc(a1-6)]GlcNAc
How it was run: as §1

[27] = biological target: Gal3S(b1-4)[Fuc(a1-3)]GlcNAc
How it was run: as §1

[28] = biological target: GalNAc(a1-3)GalNAc
How it was run: as §1

[29] = biological target: GalNAc(a1-3)GalNAc(b1-3)Gal(a1-4)Gal(b1-4)GlcNAc
How it was run: as §1

[30] = biological target: GlcA(b1-3)Gal
How it was run: as §1

B1: UDA (Urtica dioica), P11218 (protein)
chain: MMMRFLSAVVIMSSAMAVGLVSAQRCGSQGGGGTCPALWCCSIWGWCGDSEPYCGRTCENKCWSGERSDHRCGAAVGNPPCGQDRCCSVHGWCGGGNDYCSGSKCQYRCSSSVRGPRVALSGNSTANSIGNVVVTEPLFDQMFSHRKDCPSQGFYSYHSFLVAAESFPAFGTIGDVATRKREVAAFLAHISQATSGERSDVENPHAWGLCHINTTTVTENDFCTSSDWPCAAGKKYSPRGPIQLTHNFNYGLAGQAIGEDLIQNPDLVEKDPIISFKTALWFWMSQHDNKPSCHDIVLNANSAANRIPNKGVIGNIISRAFGHDDFAVRSSSIGFYKRYCDMLGVSYGHDLKYWFDNTPSSEFQRIQMRVAA
glycan array binding signal (z-score) [1]: -0.215
glycan array binding signal (z-score) [2]: -0.109
glycan array binding signal (z-score) [3]: -0.182
glycan array binding signal (z-score) [4]: -0.161
glycan array binding signal (z-score) [5]: -0.184
glycan array binding signal (z-score) [6]: -0.167
glycan array binding signal (z-score) [7]: -0.054
glycan array binding signal (z-score) [8]: -0.165
glycan array binding signal (z-score) [9]: -0.172
glycan array binding signal (z-score) [10]: -0.178
glycan array binding signal (z-score) [11]: -0.189
glycan array binding signal (z-score) [12]: -0.177
glycan array binding signal (z-score) [13]: -0.183
glycan array binding signal (z-score) [14]: -0.101
glycan array binding signal (z-score) [15]: -0.178
glycan array binding signal (z-score) [16]: -0.186
glycan array binding signal (z-score) [17]: -0.189
glycan array binding signal (z-score) [18]: -0.166
glycan array binding signal (z-score) [19]: 0.04
glycan array binding signal (z-score) [20]: -0.156
glycan array binding signal (z-score) [21]: -0.177
glycan array binding signal (z-score) [22]: -0.187
glycan array binding signal (z-score) [23]: 0.006
glycan array binding signal (z-score) [24]: 4.63
glycan array binding signal (z-score) [25]: -0.17
glycan array binding signal (z-score) [26]: 1.52
glycan array binding signal (z-score) [27]: -0.184
glycan array binding signal (z-score) [28]: -0.191
glycan array binding signal (z-score) [29]: -0.177
glycan array binding signal (z-score) [30]: -0.173

From the supplement of paper PMC8728848
